Consider 106 molecules from PubChem BioAssay AID624491 (Broad Institute, 2012).

Molecules are shown by their SMILES. Among all 1,800 compounds or so, about 1,400 (78%) were called active. Not shown: some 2% with an inconclusive outcome. The set was probably picked from earlier hits. A selection follows. Measured potencies and affinities stand elsewhere. A number with no mark means an inactive call.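 Rule for the calls: active = fitted curve crossing a set activation limit at or below the highest valid dose tested; inconclusive = flat fit at 30 to 70% activation, or poor fit; inactive = the rest, including signal decreases.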

This test in a line: blockers of NLG process in reporter cells – D54 ERlucT cells, luminescence, cherry-picks, dose response (AID 624491).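 Note: signal gain reflects blocked N-linked glycosylation of a luciferase reporter.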 Particulars: D54 ERlucT glycosylation luciferase reporter, 24 h, 100% = twice neutral-control luminescence; series mostly up to 19.5 µM; activation (NLG inhibition): at the top concentration. For orientation: Reporter assays use an easily measured gene product as a stand-in for the process of interest.
As to `CC[C@@H]1CC=C[C@H]2[C@H]1C(=O)N(Cc1ccccc1)[C@H]2c1ccoc1`, the “activation (NLG inhibition)” value is 22.8%.
For the molecule `c1ccc2[nH]c3cc4ncnc4cc3nc2c1`, the “activation (NLG inhibition)” value is 3.68%.
In the case of `NS(=O)(=O)c1ccc(N=Nc2c(O)[nH]c3ccc(Br)cc23)cc1` it was 26.4%; in that of `COc1ccc(CN(C)c2ncnc3sccc23)c(OC)c1OC`, 29.3%; in that of `CCc1ccccc1NC(=O)Cn1nnc(C(=O)NCc2cccs2)c1N`, 22.7% [at 5 µM].
Next, `COc1ccc(C(=O)/C=C/c2ccccc2F)c(OC(=O)c2ccc([N+](=O)[O-])cc2)c1`: 23%; `O=C(NCc1ccc2c(c1)OCO2)c1cc([N+](=O)[O-])ccc1N1CCOCC1`: -15.2%; `CC1=C[C@@H](C)[C@@H](c2ccc(C(F)(F)F)cc2)OC1=O`: 31.7%.
For `O=C(COc1ccc2c(-c3ccccc3)cc(=O)oc2c1)N[C@@H](Cc1c[nH]c2ccc(O)cc12)C(=O)O`, the “activation (NLG inhibition)” value was 18.2%.
Next, `COc1ccc2c(c1)c1ccc3c(c1n2C)C(=O)C=CC3=O`: 31.4%; `COc1cc2c(cc1OC)C(c1ccccc1)N(C(=O)CCl)CC2` (stereo unspecified): -90.9%; `COc1ccc(CC(=O)NCc2ccccc2)cc1`: 49%.
Next, `COc1ccc(NS(=O)(=O)c2cc(NC(=O)c3nn(C)c(=O)c4ccccc34)ccc2OC)cc1`: 39.3%; `COc1cc2nc(NC(=O)c3ccccc3)sc(=O)c2cc1OC`: -2.97%.
In the case of `COc1ccc(C(=O)c2sc(Nc3ccccc3)nc2N)cc1OC` it was 26%.
`COc1ccccc1N(C)S(=O)(=O)c1ccc(C(=O)OCC(=O)N2CCC2)cc1`: the “activation (NLG inhibition)” value was 37.2%.
In the case of `CC1CN(C(=O)c2cc(-c3ccc(Cl)s3)nc3ccccc23)CC(C)O1` (stereo unspecified) it was 114%; in that of `O=C(c1cc(-c2cccs2)nc2ccccc12)N1CCN(c2ccccc2)CC1`, 30.5%.
Next, `O=C(N/N=C/c1ccc2c(c1)OCO2)c1sc2cc(Cl)ccc2c1Cl`: 31.9%.
`Oc1[nH]c(N=C2N=c3ccccc3=N2)c2ccccc12`: the “activation (NLG inhibition)” value was 623%.
In the case of `COc1cc(/C=C2/C(=O)N(C)C(=S)N2C)ccc1OCc1cccc(F)c1` it was 7.41%; in that of `C(=N\Nc1nc2ccccc2[nH]1)/c1c[nH]c2ccccc12`, 22%.
In the case of `O=C(c1cccc([N+](=O)[O-])c1)N1CCN(c2cccc(Cl)c2)CC1` it was 32.1%; in that of `CCOC(=O)N1CCN(C(=O)c2cccc(N3C(=O)NC4CC3(C)Oc3ccc(Cl)cc34)c2)CC1` (stereo unspecified), 46.9%; in that of `CCOc1ccc(C(=O)Nc2cc(-c3nc4ccccc4[nH]3)ccc2Cl)cc1[N+](=O)[O-]`, 22.3%.
In the case of `Cc1c(Cl)ccc2c(C(=O)Nc3cc(C(C)(C)C)on3)cc(-c3ccccn3)nc12` it was 85.9%; in that of `O=C1COc2ccc(C(=O)/C=C/c3ccccc3)cc2N1`, 22.8%; in that of `O=C(Cc1ccc(Cl)cc1)Nc1ccccc1N1CCN(C(=O)c2ccccc2)CC1`, 74%.
For the molecule `COc1ccc(N2CC(C(=O)Nc3cc(C(F)(F)F)ccc3N3CCCC3)CC2=O)c(OC)c1` (stereo unspecified), the “activation (NLG inhibition)” value is 60.1%.
Next, `NC(=O)[C@H]1CC2(CC(c3cccc(NC(=O)COc4ccc(Cl)cc4)c3)=NO2)CN1C(=O)C(c1ccccc1)c1ccccc1` (stereo partly specified): 9.14%; `O=C(COc1ccc(Oc2ccccc2)cc1)NCc1cn2ccccc2n1`: 35.6%.
In the case of `O=C(c1ccc(Cl)cc1)C(CN1CCCCC1)c1ccccc1` (stereo unspecified) it was -93.5%; in that of `Cc1cc(=O)oc2cc(OCC3CC(c4ccccc4)=NO3)ccc12` (stereo unspecified), 81.1%.
On to `COc1cc(/C=C/C(=O)c2ccc3c(c2)OCCO3)cc(OC)c1OC`, for which the “activation (NLG inhibition)” value was 19.1%.
In the case of `O=C(/C=C/c1ccncc1)c1ccc2c(c1)OCCO2` it was 10.3%.
Next, `CCOc1cc(/C=C/C(=O)c2ccc(C)cc2)ccc1OCC(=O)N(C)C`: -3.96%; `CC(=O)Nc1ccc(/C=C/C(=O)c2ccc3c(c2)OCCO3)cc1`: 8.38%.
For the molecule `O=C(C=Cc1ccc2c(c1)OCO2)C=Cc1ccc2c(c1)OCO2`, the “activation (NLG inhibition)” value was 3.68%.
Next, `C=CCOc1ccc(C2C(C#N)=C(N)N(Nc3ccccc3)C3=C2C(=O)CCC3)cc1OC` (stereo unspecified): 61%; `Cc1cc(OC(C)C)nc(NCc2ccccc2)n1`: 2.85% [at 5 µM]; `COc1ccc(Cn2c(=O)cc(N)n(-c3ccccc3C)c2=O)cc1`: 23.6%.
Regarding `Cn1c(N)c(C(=O)COC(=O)c2cc(S(=O)(=O)N3CCOCC3)ccc2F)c(=O)n(C)c1=O`, the “activation (NLG inhibition)” value was -21.7%.
Next, `CCCCCCCCCCCCCCCC[n+]1ccc(/C=N/O)cc1`: 57.2%.
Next, `Cc1ccc(OCCOC(=O)c2c(-c3ccccc3)noc2C)cc1`: 6.86%.
Next, `Cc1cc(C)c(C)c(OC(=O)c2sc(Cl)nc2C)c1`: -42.8%.
For `COc1ccc(C(=O)c2sc(Nc3ccccc3)nc2N)cc1`, the “activation (NLG inhibition)” value is 22.2%.
Next, `CN(C)c1ccc(/C=N/NC(=O)c2ccccc2Cl)cc1`: 37.5%; `CCOc1ccc(Nc2nc(Cc3nnc(SCC(=O)NCc4ccco4)n3CC)cs2)cc1`: 40.1%; `Cc1ccc(Cc2c(C)nc3nc(SCC(=O)NCc4ccco4)nn3c2C)cc1`: 35.5%.
Next, `Cc1cc2cc(CNC(=O)Cc3cccs3)ccc2n1C`: -4.54%.
Next, `S=c1[nH]nc(-c2cc(-c3ccccc3)n[nH]2)n1/N=C/C(Br)=C/c1ccccc1`: -26.6%.
As for `COC(=O)CC1COc2ccccc2N1S(=O)(=O)c1ccc(OC)cc1` (stereo unspecified), the “activation (NLG inhibition)” value was 19.8%.
In the case of `COc1ccc(F)cc1C1=CC(=O)C[C@H](c2ccc3c(c2)OCO3)C1` it was 20.3%; in that of `CN1CC(=O)N2C(c3ccc(Cl)cc3)c3[nH]c4ccccc4c3C[C@H]2C1=O` (stereo partly specified), 57.6%.
In the case of `CCc1ccc(/C=N/NC(=O)c2cc(-c3ccncc3)nc3ccccc23)s1` it was 38.8%; in that of `COc1cc(N=Nc2cccc(S(N)(=O)=O)c2)c2ccccc2c1N`, -28.1%.
On to `Oc1ccc(NCc2cccs2)cc1`, for which the “activation (NLG inhibition)” value is -2.52%.
On to `OCC1OC(n2cnc3c(=S)nc[nH]c32)CC1O` (stereo unspecified), for which the “activation (NLG inhibition)” value is 15.2%.
In the case of `Cc1ccc2nsnc2c1NC(=O)c1ccc([N+](=O)[O-])o1` it was 0.238%; in that of `O=C(Nc1c(Cl)ccc2nsnc12)c1ccc([N+](=O)[O-])o1`, -5.17%; in that of `Oc1ccc(N=Nc2ccccc2)o1`, 4.57%.
In the case of `CCCCCc1ccc(OCCC[n+]2ccccc2)c(CCCCC)c1` it was -7.5%.
In the case of `Cc1noc(C)c1COc1ccccc1C(=O)N1CCN(c2cccc(C(F)(F)F)c2)CC1` it was 41.9%; in that of `CC1(C(=O)NCc2ccccc2)Cc2c(-c3ccccc3)ccnc2O1` (stereo unspecified), 30.5%; in that of `COc1ccc(CCCNC(=O)C2(C)Cc3c(-c4ccc5c(c4)OCO5)ccnc3O2)cc1` (stereo unspecified), 67.4%.
In the case of `CC1(C(=O)Nc2ccc(Cl)cc2)Cc2c(-c3ccc4c(c3)OCO4)ccnc2O1` (stereo unspecified), the “activation (NLG inhibition)” value is 2.48%.
Next, `CC1(C(=O)NCc2ccccc2)Cc2c(-c3ccc4c(c3)OCO4)ccnc2O1` (stereo unspecified): 48.3%; `CC(=O)Nc1cccc(-c2ccnc3c2CC(C)(C(=O)NCc2ccc(N(C)C)cc2)O3)c1` (stereo unspecified): 30.5%; `O=C(CCl)Nc1cc(-c2ccccc2)nn1-c1ccccc1`: -66.9%.
In the case of `CCOC(=O)c1c(C)oc2c(F)c(F)c(F)c(F)c2c1=O` it was -96.3%; in that of `COc1ccc(S(=O)(=O)Nc2ccc3c(c2)n(C)c(=O)n3C)cc1OC`, 10.9% [at 5 µM]; in that of `CC(=O)Nc1sc(C)c(C)c1C(=O)OCC(=O)Nc1cccc(C)c1`, 130%.
In the case of `CCOC(=O)c1c(NC(C)=O)sc2c1CCC(C=O)=C2Sc1ccccc1` it was 14.9% [at 5 µM]; in that of `COC(=O)c1cc(=O)n(Cc2ccco2)c(=Nc2ccc(F)cc2)s1`, 1.44%.
For `COc1ccc(-c2nc(NC(=O)C3CC(=O)N(c4ccc5c(c4)OCCO5)C3)sc2C)cc1` (stereo unspecified), the “activation (NLG inhibition)” value is 38%.
In the case of `Cc1cnc(NC(=O)C2CC(=O)N(c3cccc(Cl)c3)C2)s1` (stereo unspecified) it was 0.274% [at 5 µM]; in that of `CCOC(=O)C1CCN(Cc2cc(Cl)c3ccccc3c2O)CC1`, 5.3%.
On to `CCOC(=O)C1CCN(S(=O)(=O)Cc2ccccc2)CC1`, for which the “activation (NLG inhibition)” value was -4.23% [at 5 µM].
Next, `CCOC(=O)/C=C(\C)Sc1cc(=O)oc2ccccc12`: 0.993%; `Cc1ccc(OCC(=O)Nc2ccc(NC(=O)c3cccs3)cc2)c(C)c1`: 602%; `Cc1ccc(C(=O)Nc2ccc(C(=O)/C=C/c3cccs3)cc2)cc1`: 14.5%.
In the case of `COc1ccc(Nc2nc(N)c(C(=O)c3ccc(F)cc3)s2)cc1` it was -4.92%.
In the case of `Cc1nn(CC(C)C)c(Cl)c1C(=O)N(c1ccc(Cl)cc1F)S(C)(=O)=O`, the “activation (NLG inhibition)” value is 61.3%.
Next, `C[C@]1(O)CC(=O)C=C[C@H]1Nc1ccccc1`: 80%; `COc1cccc(-c2cc(C(=O)Nc3cc(OC)c(OC)c(OC)c3)no2)c1`: 37.2%.
As to `COc1cc(NC(=O)N2CCc3nc(NCc4cccc(Oc5ccccc5)c4)ncc3C2)cc(OC)c1OC`, the “activation (NLG inhibition)” value is 33.2%.
Next, `COc1cc2cc(-c3ccc(O)cc3O)nc(C)c2cc1OC`: 22%; `COc1ccc(C(=O)n2c(-c3ccco3)nc3ccccc32)cc1`: 18.1%.
`CCOC(=O)C(=Cc1ccc(-c2ccsc2C(=O)OC)o1)C(=O)OCC`: the “activation (NLG inhibition)” value is 47.5%.
In the case of `CCCN(CCC)S(=O)(=O)c1ccc(C(=O)Nc2nc3c(s2)CCc2ccccc2-3)cc1` it was 88.9%.
For the molecule `O=C(NC1CCCCC1)c1cccc2c1C(=O)c1ccc(-c3ccc(OC(F)(F)F)cc3)cc1S2(=O)=O`, the “activation (NLG inhibition)” value is -5.59%.
Regarding `CCN(CC)c1cc(C)c2cc(NC(=O)c3ccccc3OC)ccc2n1`, the “activation (NLG inhibition)” value is 52.2%.
`CCOC(=O)c1cc2c(ccn2C)n1CC(=O)N1CCN(c2ccccc2)CC1`: the “activation (NLG inhibition)” value is 8.28%.
Next, `CCOC(=O)c1cc2sccc2n1CC(=O)N1c2ccccc2CC1C` (stereo unspecified): 1420%; `COC(=O)c1ccc2c(=O)n(Cc3ccc(C(=O)NC(C)C)cc3)c(=S)[nH]c2c1`: 35%; `COc1ccc(-n2c(=S)[nH]c3cc(C(=O)NC4CCCCC4)ccc3c2=O)c(OC)c1`: 29.5%.
Next, `CCN1/C(=C/c2ccc3ccccc3[n+]2CC)C=Cc2ccccc21`: 84%; `COc1cc(CCC(=O)Nc2nnc(C)s2)cc(OC)c1OC`: 31.1%; `Cc1noc2ncnc(Sc3ccc(Cl)cc3)c12`: -2.99%.
Next, `Cc1ccc(C)c(N2CCN(c3cnn(-c4nc5ccccc5s4)c(=O)c3Cl)CC2)c1`: 79.4%.
As to `COc1ccc(C2NC(=S)NC3=C2CCCC3=C2SCCS2)cc1` (stereo unspecified), the “activation (NLG inhibition)” value was 1170%.
Consider `O=C(Cc1csc(Nc2nc(=S)[nH]c3ccccc23)n1)NCc1cccc(Cl)c1`, for which the “activation (NLG inhibition)” value is 163%.
Next, `CNC(=O)c1cccc2nc3ccccc3nc12`: 18.8%.
Next, `CC(C)Oc1ccccc1C1CC(=O)Nc2cc3c(cc21)OCO3` (stereo unspecified): 18.1%; `COc1cc(C2CC(=O)N(c3ccc(C)cc3)C(=O)C2)cc(OC)c1OC`: 6.21%; `CCOc1ccccc1C1CC(=O)Nc2cc3c(cc21)OCCO3` (stereo unspecified): 20.7%.
